gsp antag: antagonizes gsp, the McCune-Albright syndrome mutation; gsp-mutant cells, cAMP HTRF, 30 min; Potency, µM (doses to about 76.9 µM), without a hit: at the top dose activity change, negative = inhibition, hits mostly inhibitors; hit rate 0.4% among 340,000; calls by dose curve; cell line not stated here;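 also: intracellular cAMP measured with PDE inhibitor Ro 20-1724 present during compound exposure; potency is read from the fitted curve at half-maximal effect; % is scaled to controls: 0 for no effect and ±100 for the full control effect; nearly all actives have a fitted effect of over 65% in size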
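Measurement of cellular cAMP by homogeneous time-resolved fluorescence following a 30 min compound exposure at 37C. The PDE inhibitor […] was present throughout; the assay buffer was DPBS with 0.05% BSA and 0.005% Tween 20.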
RXFP1 agonist: agonists of human relaxin receptor RXFP1 | HEK293T-RXFP1 cAMP TR-FRET, 30 min; response scale: percent of porcine relaxin response, buffer zero | hit rate 0.3% among 370,000 | Q9HBX9 | Potency, µM (top dose mostly 57.5 µM), without a hit: top-dose activation, actives largely listed as activators; active = well fitted activation curve with a large enough effect; inconclusive = small, poorly fitted or top-dose-only effect; also: potency is read from the fitted curve at half-maximal effect; % is scaled to controls: 0 for no effect and ±100 for the full control effect; nearly all actives have a fitted effect of over 60% in size
Target sequence (Q9HBX9 whole entry, looked up): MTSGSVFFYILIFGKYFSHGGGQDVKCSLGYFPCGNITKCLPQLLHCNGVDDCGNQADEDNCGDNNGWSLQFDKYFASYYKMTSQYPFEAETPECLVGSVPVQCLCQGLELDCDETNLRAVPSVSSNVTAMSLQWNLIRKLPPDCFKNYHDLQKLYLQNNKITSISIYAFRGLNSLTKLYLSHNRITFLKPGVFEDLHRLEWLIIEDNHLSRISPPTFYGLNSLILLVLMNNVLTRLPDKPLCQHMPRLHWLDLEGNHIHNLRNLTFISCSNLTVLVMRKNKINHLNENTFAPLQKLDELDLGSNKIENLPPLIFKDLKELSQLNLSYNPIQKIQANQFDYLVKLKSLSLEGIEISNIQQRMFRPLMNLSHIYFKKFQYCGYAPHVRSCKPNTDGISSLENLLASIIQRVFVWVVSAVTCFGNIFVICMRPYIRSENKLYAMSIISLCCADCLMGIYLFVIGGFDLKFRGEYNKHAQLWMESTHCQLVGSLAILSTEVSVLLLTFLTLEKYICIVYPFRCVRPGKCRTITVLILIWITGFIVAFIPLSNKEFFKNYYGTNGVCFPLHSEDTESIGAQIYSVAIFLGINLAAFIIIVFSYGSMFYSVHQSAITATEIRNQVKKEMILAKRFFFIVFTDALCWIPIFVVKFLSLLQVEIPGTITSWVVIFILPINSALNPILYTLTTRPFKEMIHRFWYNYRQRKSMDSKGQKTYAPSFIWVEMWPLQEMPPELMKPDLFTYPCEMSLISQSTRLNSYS
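HEK293T cells stably expressing RXFP1 were pretreated with the PDE4 inhibitor Ro 20174, exposed to compounds for 30 min at 37C, lysed, and cAMP was read by TR-FRET. Data normalized to buffer (basal) and 29 nM porcine relaxin (100%).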
gsp ag: agonists of gsp mutant (McCune-Albright syndrome); gsp mutant cells, cAMP HTRF, 30 min; Potency, µM (top dose mostly 76.9 µM), without a hit: at the top dose activation (cAMP increase), usual class: activators; hit rate 0.13% among 340,000; AID 624287; active = well fitted activation curve with a large enough effect; inconclusive = small, poorly fitted or top-dose-only effect, or another doubt; inactive = no such curve, though single readings can be large or run the other way; cell line not stated here;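 also: phosphodiesterase inhibitor Ro 20-1724 added with compounds to block cAMP breakdown; potency is read from the fitted curve at half-maximal effect; nearly all actives have a fitted effect of over 60% in size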
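Cells stably selected in G418 were plated at 2000/well, grown 16-24 hr, then given compounds in DMSO with the PDE inhibitor […] (300 uM solution added) for 30 min at 37C; cAMP was read by HTRF.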
RXFP1 antag: RXFP1 (human) relaxin receptor antagonism. AID 1259400. HEK293-RXFP1, relaxin-stimulated cAMP HTRF, 30 min; active compounds read low. activity change, negative = inhibition, % at 57.5 µM. Q9HBX9. hit rate 0.59% among 350,000;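 active = activity change of -60% or lower, but not beyond a set lower limit; inconclusive = change between -60% and -40%, or beyond the set limit; inactive = change above -40%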; also: % is scaled to controls: 0 for no effect and ±100 for the full control effect
TSHR antagonist: antagonists of human thyroid stimulating hormone receptor | P16473 | TSHR-expressing cells, TSH-stimulated cAMP HTRF, 2 h; active compounds read low | activity change, negative = inhibition, % at 11.5 µM | hit rate 0.2% among 330,000 | AID 504810;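 active = activity change below a set negative limit, meaning inhibition stronger than a set level, cut at about -70% in these data; inconclusive = activity change between two set negative limits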; also: % is scaled to controls: 0 for no effect and ±100 for the full control effect
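TSHR-expressing cells, 200/well, pre-treated with compound, then stimulated with EC80 TSH (4nM final) for 2 hours at 37 deg C. cAMP measured by competitive HTRF: anti-cAMP cryptate antibody in lysis buffer plus cAMP-d2, read after 30 minutes at room temperature.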
* hit, by the source's call; u = inconclusive; x = not tested or not shown; [ ] = remark or other dose. This is a sample that favours compounds with a hit; in the whole collection about 1% have one here.

SMILES	gsp antag	RXFP1 agonist	gsp ag	RXFP1 antag	TSHR antagonist
CCOC(=O)C1CCN(C(=O)c2oc3ccc4c(c3c2C)C(O)CC2(CCCCC2)O4)CC1 (stereo not given)	0.0%	0.0%	-1.0%	-93.5*	-11.0
CCOC(=O)c1sc(NC(=O)CSc2nccc(C)n2)c(C#N)c1C	-5.4%	1.5%	-30.5%	-4.3	-9.6
COC(=O)c1ccccc1NC(=O)c1nc(S(=O)(=O)Cc2ccccc2)ncc1Cl	-27.6%	1.6%	-69.7%	2.5	-18.5
COc1ccc(N2CCN(C(=O)CCCCCn3c(=S)[nH]c4ccc(N5CCOCC5)cc4c3=O)CC2)cc1	x	x	-19.6%	-98.4*	x
CC1(CCc2ccccc2)NC(=O)N(CC(=O)N2CC(=O)Nc3ccccc32)C1=O (stereo not given)	3.0%	-0.5%	-18.6%	-6.1	-76.8*
O=Cc1ccc(N2CCCC2)c([N+](=O)[O-])c1	-15.2%	3.1%	3.4%[15.4 µM]	-18.9	-0.7
Cc1c(C(=O)OCC2CCCO2)[nH]c2c1C(=O)CC(c1ccc(N(C)C)cc1)C2 (stereo not given)	39.8µM*	-0.6%	-25.6%	-35.4	-8.5
CC(C)c1ccc(N(C(=O)c2snc(C(N)=O)c2N)C(C(=O)NCC2CCCO2)c2ccc(N(C)C)cc2)cc1 (stereo not given)	u	u	-1.0%[15.4 µM]	-74.4*	12.8
COc1ccc(NC(=O)c2sc3nc(N4CCOCC4)c4c(c3c2N)CCCC4)cc1	x	x	-10.5%	4.2	x
COc1cc(C(=O)Nc2ccc(S(=O)(=O)Nc3onc(C)c3C)cc2)cc(OC)c1OC	5.3%	4.4%	14.2%	1.9	46.3
CC[n+]1ccccc1/C=C/c1ccc(N(C)C)cc1	u	0.2%	u	-18.8	-43.1
CCc1ccc(NC(=O)CCn2cnc3ccccc3c2=O)cc1	x	0.2%	x	-11.9	x
CN(CC(O)COCc1ccccc1F)C1CCCCC1 (stereo not given)	-19.9%	0.9%	-1.5%	11.8	0.4
COc1cc(NC(=O)COc2cc(O)c3c(c2)OC(C)(C)CC3=O)cc(OC)c1OC	35.5µM*	1.7%	x	x	-38.8
Cc1nnc(NC(=O)c2nc(S(=O)(=O)Cc3ccccc3C)ncc2Cl)s1	u	-0.5%	11.1%	6.2	-27.5
CN(Cc1ccccc1)C(=O)CN1CCN(C(c2ccccc2)c2ccccc2)CC1	-21.6%	3.1%	-10.4%[15.4 µM]	-81.4*	-15.7
Cc1ccc2c(c1)c1c(c(=O)n(-c3ccccc3C)c(=O)n1Cc1ccccc1F)n2C	x	11.3%	x	x	x
O=C1C=C(O)c2cccc3cccc1c23	-0.8%	17.8µM*	u	21.5	35.0
O=C1C(Cl)=C(NCCCO)C(=O)c2ccccc21	-23.7%	0.4%	-24.5%	7.9	-0.1
CCN(c1ccc(C)cc1C)S(=O)(=O)c1nnc(NC(=O)c2ccc(F)cc2)s1	x	3.9%	x	-11.1	x
Cc1nc(SC(C)C(=O)Nc2ccccc2Cl)cc(-c2ccccc2)n1 (stereo not given)	x	-2.4%	x	-72.2*	x
CC(CCc1ccccc1)NC(=O)COC(=O)c1ccc(S(C)(=O)=O)c([N+](=O)[O-])c1 (stereo not given)	u	-0.1%	3.0%[15.4 µM]	-89.2*	-47.4
COc1cccc(/C=N/Nc2ccccc2C(=O)O)c1O	u	0.0%	u	-4.2	-7.6
COc1ccc(CCNc2ncnc3c2c(-c2ccccc2)cn3-c2ccc(F)cc2)cc1OC	x	-0.5%	x	8.7	x
N#Cc1c(F)cccc1N1CCN(Cc2ccc3c(c2)OCO3)CC1	-22.5%	1.4%	20.6%	-15.1	-89.8*
SMILES	gsp antag	RXFP1 agonist	gsp ag	RXFP1 antag	TSHR antagonist
Cc1ccc(C)c(NC(=O)c2nc(S(=O)(=O)Cc3ccc(F)cc3)ncc2Cl)c1	x	0.2%	x	-24.4	x
CCOC(=O)c1ccccc1NC(=O)NCc1cccn1Cc1ccc(F)cc1	x	3.0%	x	-15.9	x
O=[N+]([O-])c1cccc(NC2=NCCC2)c1	18.5%	0.7%	-0.5%[15.4 µM]	-64.5*	3.3
NC(=O)c1nsc(C(=O)N(Cc2ccco2)C(C(=O)NCc2ccccc2)c2ccc(O)cc2)c1N (stereo not given)	11.2µM*	-1.0%	7.4%	-4.2	15.4
COc1ccc(NC(=O)CSc2nc3[nH]c(=O)[nH]c(=O)c3s2)cc1OC	3.7%	0.0%	5.1%	-7.3	-73.4*
CC(C)(C)c1cc(=O)[nH]c(SCc2ccccc2Cl)n1	5.7%	-0.4%	-9.0%[15.4 µM]	-74.0*	4.3
CCSc1nc2sc3c(c2c(=O)[nH]1)CC(C)(CC)OC3 (stereo not given)	5.5%	-0.2%	-6.2%	-5.7	-3.7
O=C(c1ccc2c(c1)N(Cc1ccccc1)C(=O)c1ccccc1S2(=O)=O)N1CCOCC1	x	0.1%	x	1.7	x
O=C(NC1CCCCC1)c1cc2cc(Br)ccc2o1	-1.5%	0.4%	-11.2%	-6.2	-20.7
CCN(C(=O)CCN1C(=O)/C(=C/c2ccccc2)SC1=S)C1CCS(=O)(=O)C1 (stereo not given)	28.2µM*	-1.8%	u	-0.4	-7.7
COc1ccc(/C=N/Nc2cc(C)nc3ccccc23)cc1	8.8%	0.3%	-30.5%	-70.6*	3.3
COc1cccc(C2CC(=O)Nc3c2c(=O)[nH]c2nc4ccccc4n32)c1 (stereo not given)	x	-1.0%	x	x	x
NNc1nc2c(Cl)ccc(Cl)c2s1	28.2µM*	-2.8%	33.4%[15.4 µM]	-22.8	-6.2
Cc1ccc(-n2nc(C(=O)N(C)c3ccc(C)c(C)c3)c3c4ccccc4n(C)c3c2=O)cc1	x	-0.6%	x	-4.8	x
COc1ccc(/C=C2\SC(=S)N(NS(=O)(=O)c3ccccc3)C2=O)c(OC)c1	u	3.6%	-155.1%	-68.2*	-5.9
CCCOC(=O)CSc1nc(N)c(C#N)c(-c2ccco2)c1C#N	10.1%	x	-10.0%[15.4 µM]	-3.4	x
O=C(CCN1C(=O)/C(=C\c2ccccc2Cl)SC1=S)Nc1cccnc1	35.5µM*	0.3%	-54.7%	u	-35.7
CCC(=O)N1CCN(c2ccccc2NC(=O)c2ccc(-c3cccc([N+](=O)[O-])c3)o2)CC1	5.62µM*	1.0%	-0.6%[15.4 µM]	-3.6	-8.6
CCCCOC(=O)c1ccc(Nc2ncnc3c2cnn3-c2cccc(C)c2)cc1	x	0.1%	x	4.6	x
Cc1cccc(CC(=O)N2CC(=O)Nc3ccc(C)cc3C2c2ccc(F)cc2)c1 (stereo not given)	x	-0.3%	x	-35.8	x
Cc1nc2sccn2c(=O)c1CCN1CCC(=C(c2ccc(F)cc2)c2ccc(F)cc2)CC1	u	3.8%	x	-66.8*	-18.7
Cc1cccc(CCNC(=O)CN(c2ccc(C(C)C)cc2)S(=O)(=O)c2c(C)nn(C)c2C)c1	x	2.5%	x	-23.1	x
O=C(CCS(=O)(=O)c1cc2c3c(c1)CCN3C(=O)CC2)NCc1ccc(F)cc1	x	-1.6%	x	x	x
CN(c1ccccc1)c1nc(N)c([N+](=O)[O-])c(NC2CCCCC2)n1	50.1µM*	0.4%	-54.2%	-16.2	1.1
Cc1ccccc1C(=O)OCc1cc(=O)n2nc(C(C)C)sc2n1	x	1.0%	x	-11.8	x
CCOc1ccc(-n2c(=O)c3c4c(sc3n(CC(=O)NC(C)CC)c2=O)CCCC4)cc1 (stereo not given)	x	1.9%	x	8.7	x
CC(=O)c1cc(CC(=O)N2CCc3c([nH]c4ccccc34)C2c2ccccn2)cs1 (stereo not given)	-12.9%	0.5%	-23.6%	-6.2	-7.1

Compound activity (PubChem BioAssay)
